{"source": "the supplement of paper PMC3334620", "note": "Whole data set: some 33,000 sequences, median “E-score (-0.5 to 0.5)” near -0.041, cut for the highest 2% near 0.37. This excerpt belongs to a sample that is enriched for the highest values.", "data": [{"biological_target": "T1, Ecm22 (UniProt Q05958)", "T1 sequence": "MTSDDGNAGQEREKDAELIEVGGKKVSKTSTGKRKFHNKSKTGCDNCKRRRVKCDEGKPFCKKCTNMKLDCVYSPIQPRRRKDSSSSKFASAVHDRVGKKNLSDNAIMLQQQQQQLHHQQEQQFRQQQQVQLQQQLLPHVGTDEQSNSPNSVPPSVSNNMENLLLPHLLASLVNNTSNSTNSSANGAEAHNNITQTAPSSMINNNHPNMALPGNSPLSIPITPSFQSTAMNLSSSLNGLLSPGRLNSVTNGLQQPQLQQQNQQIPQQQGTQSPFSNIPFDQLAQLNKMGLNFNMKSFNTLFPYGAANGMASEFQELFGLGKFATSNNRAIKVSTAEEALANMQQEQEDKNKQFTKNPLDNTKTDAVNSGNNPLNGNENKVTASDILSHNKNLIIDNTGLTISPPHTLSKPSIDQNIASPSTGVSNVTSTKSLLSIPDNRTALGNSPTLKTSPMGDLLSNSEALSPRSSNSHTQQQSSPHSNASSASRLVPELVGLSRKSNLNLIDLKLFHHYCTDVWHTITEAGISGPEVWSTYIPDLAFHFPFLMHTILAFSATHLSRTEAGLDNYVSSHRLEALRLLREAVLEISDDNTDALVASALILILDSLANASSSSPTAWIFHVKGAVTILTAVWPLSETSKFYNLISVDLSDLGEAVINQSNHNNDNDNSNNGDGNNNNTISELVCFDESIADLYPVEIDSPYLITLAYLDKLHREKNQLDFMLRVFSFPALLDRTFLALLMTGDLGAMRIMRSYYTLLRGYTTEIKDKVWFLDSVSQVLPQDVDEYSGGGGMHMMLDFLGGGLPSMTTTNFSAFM", "assay": "PBM E-score (8-mer binding enrichment) (E-score (-0.5 to 0.5)); higher = stronger / more preferred TF binding", "details": "protein concentration: 200 nM; construct: GST-full length", "summary_of_the_method": "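PURExpress in vitro transcription/translation supplied GST-tagged yeast transcription factors, either full-length or DNA-binding domain. Applied at about 100-200 nM to universal all-10-mer Agilent arrays double-stranded by primer extension, the bound protein was detected with fluorescent anti-GST. E-scores, modified Wilcoxon-Mann-Whitney statistics, were given by the Universal PBM Analysis Suite to ungapped eight-base words pooled with their reverse complements after masliner normalisation.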", "values": [{"sequence": "CTTCGTGC", "PBM E-score": 0.0216}, {"sequence": "ATCTCGTA", "PBM E-score": 0.466}, {"sequence": "AGTATACT", "PBM E-score": 0.102}, {"sequence": "CTACGAAC", "PBM E-score": 0.369}, {"sequence": "CACGGTTA", "PBM E-score": 0.0472}, {"sequence": "GCGTTCAA", "PBM E-score": 0.0639}, {"sequence": "GAAGAGAC", "PBM E-score": 0.0183}, {"sequence": "CGAGCAAC", "PBM E-score": 0.168}, {"sequence": "AGCGGGAG", "PBM E-score": -0.188}, {"sequence": "ATAGTGCC", "PBM E-score": 0.0559}, {"sequence": "GCACGTGC", "PBM E-score": -0.0189}, {"sequence": "ACCGAGTG", "PBM E-score": 0.159}, {"sequence": "AAACGCAT", "PBM E-score": 0.0604}, {"sequence": "GCCGTACC", "PBM E-score": 0.441}, {"sequence": "AACGATAC", "PBM E-score": 0.389}, {"sequence": "CTACGACC", "PBM E-score": 0.413}, {"sequence": "GTGTCGGA", "PBM E-score": 0.0575}, {"sequence": "AAGCATTC", "PBM E-score": -0.157}, {"sequence": "AAACGGCA", "PBM E-score": 0.294}, {"sequence": "GGGTACAA", "PBM E-score": -0.0303}, {"sequence": "CACGACAA", "PBM E-score": 0.09}, {"sequence": "ATTATACC", "PBM E-score": 0.104}, {"sequence": "GTACGACA", "PBM E-score": 0.48}, {"sequence": "ACGTCGTC", "PBM E-score": 0.175}, {"sequence": "CGGTACCA", "PBM E-score": -0.0083}, {"sequence": "AAGTACGT", "PBM E-score": 0.171}, {"sequence": "GCGTAGAA", "PBM E-score": -0.0103}, {"sequence": "AATCGATT", "PBM E-score": 0.0191}, {"sequence": "AGAGACGC", "PBM E-score": 0.0019}, {"sequence": "CCGACGGC", "PBM E-score": 0.129}, {"sequence": "CTTCGTCA", "PBM E-score": 0.117}, {"sequence": "TGCGTACA", "PBM E-score": 0.283}, {"sequence": "TATCGCCA", "PBM E-score": -0.0963}, {"sequence": "ACACGAAA", "PBM E-score": 0.224}, {"sequence": "ATACGACC", "PBM E-score": 0.473}, {"sequence": "AGCGAGCG", "PBM E-score": 0.345}, {"sequence": "CATTGGCG", "PBM E-score": -0.239}, {"sequence": "CACGAAAG", "PBM E-score": -0.0739}, {"sequence": "CTAACCGA", "PBM E-score": 0.372}, {"sequence": "ACGCGAGA", "PBM E-score": 0.281}, {"sequence": "CTACGATA", "PBM E-score": 0.311}, {"sequence": "CCATACGG", "PBM E-score": 0.345}, {"sequence": "GCCGTAGA", "PBM E-score": 0.213}, {"sequence": "CGTCGTCA", "PBM E-score": 0.0778}, {"sequence": "CGTTAAAA", "PBM E-score": 0.287}, {"sequence": "AGACGACG", "PBM E-score": 0.23}, {"sequence": "AGTTTGGC", "PBM E-score": -0.00953}, {"sequence": "AGACGAGC", "PBM E-score": 0.211}, {"sequence": "CAAGTGCG", "PBM E-score": -0.0245}, {"sequence": "AGTACCCC", "PBM E-score": -0.0697}, {"sequence": "GCGTATTA", "PBM E-score": 0.031}, {"sequence": "AACGAAGA", "PBM E-score": 0.421}, {"sequence": "GCAACGAC", "PBM E-score": 0.417}, {"sequence": "ATCCGTTA", "PBM E-score": 0.177}, {"sequence": "AAAGGAGT", "PBM E-score": -0.131}, {"sequence": "CCTATGGA", "PBM E-score": -0.192}, {"sequence": "AACGGCCT", "PBM E-score": 0.225}, {"sequence": "GGAAACAA", "PBM E-score": 0.0422}, {"sequence": "ACTGGAAA", "PBM E-score": -0.0956}, {"sequence": "CGCATGCG", "PBM E-score": 0.0792}, {"sequence": "CGTATATA", "PBM E-score": 0.444}, {"sequence": "AATCTTTA", "PBM E-score": -0.0885}, {"sequence": "ATCGTAAA", "PBM E-score": 0.436}, {"sequence": "CCGTACGA", "PBM E-score": 0.445}, {"sequence": "ACGTACGG", "PBM E-score": 0.362}, {"sequence": "ATCGAGAG", "PBM E-score": 0.0766}, {"sequence": "GCACGACA", "PBM E-score": 0.114}, {"sequence": "ACCGAAAT", "PBM E-score": 0.15}, {"sequence": "GGGCCGTA", "PBM E-score": 0.333}, {"sequence": "CCGTATGC", "PBM E-score": 0.268}, {"sequence": "CTACGAAG", "PBM E-score": 0.297}, {"sequence": "GTAGCAGA", "PBM E-score": 0.0392}, {"sequence": "CTACGGCA", "PBM E-score": 0.1}, {"sequence": "AACGACGC", "PBM E-score": 0.448}, {"sequence": "AGTTCTGC", "PBM E-score": 0.17}, {"sequence": "GGAACAGA", "PBM E-score": -0.378}, {"sequence": "AAGTATCA", "PBM E-score": -0.115}, {"sequence": "ACGTATAG", "PBM E-score": 0.403}, {"sequence": "CGTACTAC", "PBM E-score": 0.382}, {"sequence": "ATAGTATG", "PBM E-score": 0.0828}, {"sequence": "AGATAGGG", "PBM E-score": -0.127}, {"sequence": "GGTACGAA", "PBM E-score": 0.486}, {"sequence": "TTCCACAA", "PBM E-score": -0.0103}, {"sequence": "ATTTGAAC", "PBM E-score": 0.0528}, {"sequence": "CTACGAGC", "PBM E-score": 0.413}, {"sequence": "ACCGTCGC", "PBM E-score": 0.278}]}]}
